The text below walks through data of PubChem BioAssay (EPA / NIEHS).

Several values for one entry are separate records, joined by “and”; a condition that tells them apart may be missing. Identical values can stand only once. Records with an inconclusive call do not appear. Some compounds were tested as several samples or in several runs, with calls that do not always agree. Activity calls are given as the source filed them. Rule for the calls, unless noted: active = hit-call score of the fitted dose curve at least 0.9, where 1 is the maximum; inconclusive = response in the unintended direction; inactive = score below 0.9.

Assay [1] addresses Agonist Androgen Response Element (ARE), AR (gene 367) (UniProt P10275). Description: OT_AR_ARELUC_AG_1440: Odyssey Thera (OT) 24-hour CHO-K1 Luciferase Assay for Agonist Androgen Response Element (ARE) (AID 2283379). A digest of the protocol:
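CHO-K1 cells carrying an ARE-driven luciferase reporter were exposed to compounds for 24 h. Luminescence was then read after adding a D-luciferin/ATP mix, and activity was scored as a gain in signal over DMSO vehicle.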

The target in assay [2] is Estrogen receptor beta (Homo sapiens) (UniProt Q92731). The assay can be described thus: OT_ER_ERbERb_1440: Odyssey Thera (OT) 24-hour HEK293T Protein-Complementation Assay for Estrogen Receptor-beta/-beta Homodimer (AID 2283380).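 Note: scored as signal increase over DMSO baseline for both agonists and antagonists.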 Summed up:
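HEK293T cells stably expressing ER beta LBD (aa 310-547) homodimer fragment-complementation reporter, dosed 24 h. Cells formaldehyde-fixed, Draq5-stained; gain in nuclear (agonist) or nuclear plus cytoplasmic (antagonist) fluorescence versus DMSO read by laser scanning cytometry.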

Assay [3] concerns the target Estrogen receptor (Homo sapiens) (UniProt P03372). Description: OT_ERa_GFPERaERE_0480: Odyssey Thera (OT) 8-hour HeLa Transcription Induction Assay for Estrogen Receptor (AID 2283381; active = hit-call score of the fitted dose curve at least 0.9, where 1 is the maximum; inactive = score below 0.9). Summed up: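 HeLa cells expressing GFP reporter under estrogen response element, imaged 8 h after dosing. GFP induction quantified by high-content fluorescence microscopy image analysis; gain of signal fitted versus DMSO.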

Assay [4] has the same target. The assay can be described thus: OT_ERa_GFPERaERE_0120: Odyssey Thera (OT) 2-hour HeLa Transcription Induction Assay for Estrogen Receptor (AID 2283382). Summed up:
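HeLa cells were dosed for 2 h, then GFP reporter induction was quantified by fluorescence microscopy with high-content image analysis. Gain of signal fitted against DMSO baseline.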

Assay [5] has as its target mouse Estrogen Receptor alpha (Era), Esr1 (gene 13982) (UniProt P19785). The assay can be described thus: NVS_NR_mERa: NovaScreen (NVS) Nuclear Receptor Binding Assay for mouse Estrogen Receptor alpha (Era) (AID 2283378).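 Note: hit means loss of bound radioligand signal relative to DMSO.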 Summed up: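 Cell-free radioligand competitive displacement binding, read by filter-based scintillation counting 18 h after dosing. Primary screen run in duplicate at 25 uM, actives retested in concentration series; loss of signal versus DMSO.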

Assay [6] deals with Retinoic acid receptor RXR-alpha (Homo sapiens) (UniProt P19793). Description: OT_NURR1_NURR1RXRa_0480: Odyssey Thera (OT) 8-hour HEK293T Protein Complementation Assay for Nurr1/retinoid X receptor (RXR) (AID 2283385). A digest of the protocol: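 HEK293T cells expressing Nurr1 and RXRα fused to reporter fragments (protein-fragment complementation); fluorescence measured 8 h after dosing. Gain of signal fitted relative to DMSO.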

Assay [7] shares this target. The assay can be described thus: OT_NURR1_NURR1RXRa_1440: Odyssey Thera (OT) 24-hour HEK293T Protein Complementation Assay for Nurr1/retinoid X receptor (RXR) (AID 2283386). A digest of the protocol: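 HEK293T protein-fragment complementation of Nurr1 and RXRα fused to reporter fragments; compounds 24 h. Fluorescence gain from reconstituted reporter fitted versus DMSO.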

For assay [8], the target named is Bile acid receptor (Homo sapiens) (UniProt Q96RI1). Description: OT_FXR_FXRSRC1_1440: Odyssey Thera (OT) 24-hour HEK293T Protein-Complementation Assay for Farnesoid X receptor/SRC-1 Co-activator (AID 2283384). Summed up: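 HEK293T cells, 24 h after chemical dosing. FXR–SRC-1 coactivator interaction read as fluorescence from protein-fragment complementation of a split reporter. Gain of signal fitted against DMSO baseline.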
Bile acid receptor (Homo sapiens), sequence (Q96RI1 whole entry, looked up, the tested form may be a part): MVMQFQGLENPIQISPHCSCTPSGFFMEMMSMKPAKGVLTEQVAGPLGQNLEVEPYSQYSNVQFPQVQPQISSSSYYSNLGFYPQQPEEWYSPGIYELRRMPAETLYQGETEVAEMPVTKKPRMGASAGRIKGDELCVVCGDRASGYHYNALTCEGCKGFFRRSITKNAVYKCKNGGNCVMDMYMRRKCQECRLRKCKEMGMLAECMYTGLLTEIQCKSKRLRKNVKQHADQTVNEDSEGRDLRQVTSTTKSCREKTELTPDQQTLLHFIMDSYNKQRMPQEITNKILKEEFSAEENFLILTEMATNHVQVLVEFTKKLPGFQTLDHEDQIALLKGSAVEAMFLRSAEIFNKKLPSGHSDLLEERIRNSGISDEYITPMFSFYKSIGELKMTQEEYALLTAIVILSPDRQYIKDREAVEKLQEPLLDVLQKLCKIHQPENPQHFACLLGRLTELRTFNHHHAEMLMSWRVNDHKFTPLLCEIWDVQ

mouse Estrogen Receptor alpha (Era), Esr1 (gene 13982), sequence (P19785 whole entry, looked up): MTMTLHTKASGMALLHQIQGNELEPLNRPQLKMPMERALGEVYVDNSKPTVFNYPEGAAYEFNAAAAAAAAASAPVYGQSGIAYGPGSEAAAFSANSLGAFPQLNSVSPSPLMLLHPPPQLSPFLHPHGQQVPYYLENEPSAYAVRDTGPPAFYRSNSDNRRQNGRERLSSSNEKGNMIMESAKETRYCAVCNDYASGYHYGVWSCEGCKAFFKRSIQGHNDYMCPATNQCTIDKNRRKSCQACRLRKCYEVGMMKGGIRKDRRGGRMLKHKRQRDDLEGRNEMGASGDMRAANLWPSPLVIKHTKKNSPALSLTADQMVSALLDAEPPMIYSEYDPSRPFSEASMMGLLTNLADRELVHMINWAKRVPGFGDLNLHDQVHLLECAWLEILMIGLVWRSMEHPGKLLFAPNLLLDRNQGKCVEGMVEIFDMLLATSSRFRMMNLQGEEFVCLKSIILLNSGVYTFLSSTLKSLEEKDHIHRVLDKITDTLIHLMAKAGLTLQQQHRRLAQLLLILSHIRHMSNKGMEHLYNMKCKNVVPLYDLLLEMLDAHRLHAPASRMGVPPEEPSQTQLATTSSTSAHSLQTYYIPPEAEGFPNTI
Agonist Androgen Response Element (ARE), AR (gene 367), sequence (P10275 whole entry, looked up): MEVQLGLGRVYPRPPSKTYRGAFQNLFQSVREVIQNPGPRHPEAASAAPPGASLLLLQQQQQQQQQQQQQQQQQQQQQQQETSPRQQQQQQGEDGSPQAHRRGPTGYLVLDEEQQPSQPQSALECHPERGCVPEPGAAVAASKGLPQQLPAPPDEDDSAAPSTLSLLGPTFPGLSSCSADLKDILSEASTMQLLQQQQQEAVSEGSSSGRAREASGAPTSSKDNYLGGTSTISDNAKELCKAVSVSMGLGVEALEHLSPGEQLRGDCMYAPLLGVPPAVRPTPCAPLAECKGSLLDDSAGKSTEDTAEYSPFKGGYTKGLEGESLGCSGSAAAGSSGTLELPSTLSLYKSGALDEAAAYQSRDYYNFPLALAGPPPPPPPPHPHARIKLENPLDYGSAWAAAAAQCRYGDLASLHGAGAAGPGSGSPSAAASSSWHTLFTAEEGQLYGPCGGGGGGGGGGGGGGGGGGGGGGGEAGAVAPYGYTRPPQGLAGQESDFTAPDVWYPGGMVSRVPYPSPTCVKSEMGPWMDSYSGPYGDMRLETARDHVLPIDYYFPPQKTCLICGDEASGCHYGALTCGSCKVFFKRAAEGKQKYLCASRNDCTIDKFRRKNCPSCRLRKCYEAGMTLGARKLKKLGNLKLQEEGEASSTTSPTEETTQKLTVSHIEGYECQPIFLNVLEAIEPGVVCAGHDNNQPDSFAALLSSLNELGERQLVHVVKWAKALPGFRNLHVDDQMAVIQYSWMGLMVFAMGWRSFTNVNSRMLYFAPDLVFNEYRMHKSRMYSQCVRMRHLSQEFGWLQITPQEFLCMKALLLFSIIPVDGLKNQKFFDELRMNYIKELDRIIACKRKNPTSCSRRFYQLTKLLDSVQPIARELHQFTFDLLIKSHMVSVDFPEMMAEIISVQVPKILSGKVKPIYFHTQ
Retinoic acid receptor RXR-alpha (Homo sapiens), sequence (P19793 whole entry, looked up, the tested form may be a part): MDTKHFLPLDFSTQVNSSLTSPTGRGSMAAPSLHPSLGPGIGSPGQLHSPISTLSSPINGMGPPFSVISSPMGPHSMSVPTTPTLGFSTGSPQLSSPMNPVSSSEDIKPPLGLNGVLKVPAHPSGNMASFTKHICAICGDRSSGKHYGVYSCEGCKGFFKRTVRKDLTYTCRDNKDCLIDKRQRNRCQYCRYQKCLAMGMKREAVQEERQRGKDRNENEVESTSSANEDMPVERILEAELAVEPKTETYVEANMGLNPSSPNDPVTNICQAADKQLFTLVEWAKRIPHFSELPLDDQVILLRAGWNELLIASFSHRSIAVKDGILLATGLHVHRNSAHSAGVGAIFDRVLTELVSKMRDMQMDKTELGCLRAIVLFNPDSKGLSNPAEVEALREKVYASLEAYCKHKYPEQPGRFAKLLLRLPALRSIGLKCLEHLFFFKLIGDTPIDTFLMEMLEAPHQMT
Estrogen receptor (Homo sapiens), sequence (P03372 whole entry, looked up): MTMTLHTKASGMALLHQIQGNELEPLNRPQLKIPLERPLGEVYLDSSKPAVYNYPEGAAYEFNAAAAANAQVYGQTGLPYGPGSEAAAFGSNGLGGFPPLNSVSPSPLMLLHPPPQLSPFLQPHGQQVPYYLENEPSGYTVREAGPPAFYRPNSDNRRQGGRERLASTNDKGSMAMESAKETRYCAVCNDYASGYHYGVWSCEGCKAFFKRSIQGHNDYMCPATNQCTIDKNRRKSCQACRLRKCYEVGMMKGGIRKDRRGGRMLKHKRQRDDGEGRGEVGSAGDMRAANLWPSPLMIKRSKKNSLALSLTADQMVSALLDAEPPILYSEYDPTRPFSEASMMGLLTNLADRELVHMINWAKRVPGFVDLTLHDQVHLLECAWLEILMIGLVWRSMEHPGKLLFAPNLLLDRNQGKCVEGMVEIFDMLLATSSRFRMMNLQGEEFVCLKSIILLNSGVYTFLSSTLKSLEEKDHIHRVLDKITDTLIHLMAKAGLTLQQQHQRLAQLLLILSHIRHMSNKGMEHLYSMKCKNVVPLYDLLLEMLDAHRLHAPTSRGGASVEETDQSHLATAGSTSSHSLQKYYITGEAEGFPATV
Estrogen receptor beta (Homo sapiens), sequence (Q92731 whole entry, looked up, the tested form may be a part): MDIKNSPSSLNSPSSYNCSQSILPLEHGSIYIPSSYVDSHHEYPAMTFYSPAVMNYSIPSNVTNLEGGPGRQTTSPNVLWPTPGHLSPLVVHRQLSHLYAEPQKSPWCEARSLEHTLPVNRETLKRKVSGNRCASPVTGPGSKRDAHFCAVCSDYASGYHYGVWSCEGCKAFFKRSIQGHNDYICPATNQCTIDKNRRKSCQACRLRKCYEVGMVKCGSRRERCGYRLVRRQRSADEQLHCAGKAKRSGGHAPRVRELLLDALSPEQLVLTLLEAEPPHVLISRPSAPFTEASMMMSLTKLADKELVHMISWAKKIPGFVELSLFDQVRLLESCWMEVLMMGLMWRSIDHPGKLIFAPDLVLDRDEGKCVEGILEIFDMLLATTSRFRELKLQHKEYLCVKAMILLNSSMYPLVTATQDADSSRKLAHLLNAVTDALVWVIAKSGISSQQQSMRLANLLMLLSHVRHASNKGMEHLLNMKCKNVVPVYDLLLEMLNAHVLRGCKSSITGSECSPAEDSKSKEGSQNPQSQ

Usually AC50 stands for the concentration at which the activity in the assay is half-maximal. For `CN(C)C(=S)SSC(=S)N(C)C`, the molecule was called inactive in assay [1] and in assay [2]. For the same molecule, the AC50 is 83.4 µM (active) in assay [3] and 90.7 µM (active) in assay [4].
As for `CCNc1nc(Cl)nc(NC(C)C)n1`, the half-maximal activity concentration (AC50) in assay [5] is 6.81 µM (active); in assay [4], 3.42 µM (active). Also, the outcome in assay [5], in assay [2], in assay [3], in assay [4], in assay [6] and in assay [7] was inactive.
Turning to `CCCC1COC(Cn2cncn2)(c2ccc(Cl)cc2Cl)O1` (stereo unspecified), the outcome in assay [1], in assay [3] and in assay [4] was inactive.
Consider `O=C(O)c1nc(Cl)ccc1Cl`, for which the result in assay [3], in assay [4], in assay [6] and in assay [7] was inactive.
Take `O=C(O)COc1nc(Cl)c(Cl)cc1Cl`: the molecule was classed as inactive in assay [3], in assay [4], in assay [6] and in assay [7].
Regarding `COP(N)(=O)SC` (stereo unspecified), the call in assay [2], in assay [3], in assay [4], in assay [8], in assay [6] and in assay [7] was inactive.
Regarding `COC(=O)N(OC)c1ccccc1COc1ccn(-c2ccc(Cl)cc2)n1`, the outcome in assay [2], in assay [3], in assay [4], in assay [6] and in assay [7] was inactive. The AC50 in assay [8] is 1.45 µM (active).
Consider `COc1cnc(OC)n2nc(NS(=O)(=O)c3c(OCC(F)F)cccc3C(F)(F)F)nc12`, for which the outcome in assay [2], in assay [3], in assay [4], in assay [6] and in assay [7] was inactive.
For `CCOc1cc(Oc2ccc(C(F)(F)F)cc2Cl)ccc1[N+](=O)[O-]`, the outcome in assay [2], in assay [3], in assay [4], in assay [8] and in assay [7] was inactive.
For `CCNc1nc(Cl)nc(NCC)n1`, the outcome in assay [2], in assay [3], in assay [4], in assay [8], in assay [6] and in assay [7] was inactive.
With `CNC(=S)S`, the result in assay [2], in assay [3], in assay [4] and in assay [7] was inactive.
On to `CC(C)(C)c1ccc(CSc2cnn(C(C)(C)C)c(=O)c2Cl)cc1`, for which the outcome in assay [2], in assay [3], in assay [4], in assay [8], in assay [6] and in assay [7] was inactive.
As to `CNC(=O)ON=CC(C)(C)SC`, the molecule was classed as inactive in assay [3], in assay [4], in assay [8], in assay [6] and in assay [7].
Turning to `COc1nc(NC(C)C)nc(NC(C)C)n1`, the outcome in assay [2], in assay [3], in assay [4] and in assay [7] was inactive.
Turning to `C#CCOS(=O)OC1CCCCC1Oc1ccc(C(C)(C)C)cc1` (stereo unspecified), the outcome in assay [2], in assay [3], in assay [4], in assay [6] and in assay [7] was inactive. The AC50 was 31.1 µM (active) in assay [8], 39.4 µM (active) in assay [6] and 31.6 µM (active) in assay [7].
`COP(=S)(OC)Oc1nc(Cl)c(Cl)cc1Cl`: the molecule was classed as inactive in assay [2], in assay [3], in assay [4], in assay [6] and in assay [7].
As for `CC(C)C1(C)N=C(c2nc3ccccc3cc2C(=O)O)NC1=O` (stereo unspecified), the outcome in assay [2], in assay [3], in assay [4], in assay [8], in assay [6] and in assay [7] was inactive.
Take `CC(Oc1ccc(Cl)cc1Cl)C(=O)O` (stereo unspecified): the outcome in assay [3], in assay [4], in assay [6] and in assay [7] was inactive.
Turning to `COC(=O)C(C)Oc1ccc(Oc2ccc(Cl)cc2Cl)cc1` (stereo unspecified), the outcome in assay [2], in assay [8] and in assay [6] was inactive.
`C=CCC1=C(C)[C@@H](OC(=O)[C@@H]2[C@@H](C=C(C)C)C2(C)C)CC1=O`: the molecule was called inactive in assay [3], in assay [4], in assay [6] and in assay [7]. For the same molecule, the AC50 in assay [8] was 50 µM (active); in assay [6], 31.5 µM (active); in assay [7] it was 80.6 µM (active).
Regarding `N#Cc1cc(Br)c(O)c(Br)c1`, the result in assay [3] and in assay [4] was inactive.
Regarding `CCOP(=S)(OCC)SCn1c(=O)oc2cc(Cl)ccc21`, the outcome in assay [2], in assay [3], in assay [4], in assay [6] and in assay [7] was inactive. Further, the AC50 in assay [8] is 12 µM (active).
In the case of `CCc1nn(C)c(C(=O)NCc2ccc(C(C)(C)C)cc2)c1Cl`, the molecule was called inactive in assay [2], in assay [3] and in assay [4]. For the same molecule, the concentration at half-maximal activity (AC50) in assay [7] was 11.6 µM (active).
Consider `CCON=C(CC)C1=C(O)CC(c2c(C)cc(C)cc2C)CC1=O` (stereo unspecified), for which the molecule was classed as inactive in assay [1], in assay [3], in assay [4], in assay [8], in assay [6] and in assay [7].
`CCCN(CCC)c1c([N+](=O)[O-])cc(S(N)(=O)=O)cc1[N+](=O)[O-]`: the call in assay [2], in assay [3] and in assay [4] was inactive.
As for `Fc1ccc(Oc2ccnc3cc(Cl)cc(Cl)c23)cc1`, the outcome in assay [2], in assay [3], in assay [4] and in assay [6] was inactive. The AC50 in assay [8] was 29.1 µM (active); in assay [6], 28.3 µM (active); in assay [7] it was 70.8 µM (active) and 65.4 µM (active).
Consider `COC(=O)C=C(C)OP(=O)(OC)OC`, for which the result in assay [2], in assay [3], in assay [4], in assay [8], in assay [6] and in assay [7] was inactive.
Take `Cc1c(F)c(F)c(COC(=O)C2C(/C=C(\Cl)C(F)(F)F)C2(C)C)c(F)c1F` (stereo unspecified): the call in assay [2], in assay [3], in assay [4], in assay [8] and in assay [6] was inactive.
Take `OC(c1ccc(Cl)cc1)(c1cncnc1)c1ccccc1Cl` (stereo unspecified): the result in assay [2], in assay [4] and in assay [7] was inactive. Also, the half-maximal activity concentration (AC50) in assay [3] was 12.1 µM (active).
